# A selection: hits, their analogues and other compounds. The true share with any hit is near 5.9%.
# ABHD5 PLIN5 PPI: ABHD5-PLIN5 interaction inhibitors, primary screen, cell lysate, split luciferase complementation, luminescence. Perilipin-5 (Homo sapiens) + 1-acylglycerol-3-phosphate O-acyltransferase ABHD5 (Homo …. Split G. princeps luciferase complementation, 4 h. inhibition, % at 4 µM. 360,000 tested, 0.78% active;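 active means inhibition above the mean inhibition across every tested compound plus 3 SD, cut at about 22% in these data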;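 further: 0% = DMSO only wells and the 100% control is not disclosed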
# rCAG RNA binder: binders of r(CAG) RNA repeats, primary screen, biochemical, fluorescence; r(CAG) RNA repeat, TO-PRO-1 dye displacement fluorescence; inhibition, % at 3 µM; 370,000 tested, 1.3% active; AID 651821, 2012;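 active means inhibition above the plate cutoff, the mean of all test compounds on that plate plus 3 SD, cut at about 35% in these data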;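 further: 0% = DMSO alone and 100% = 100 µM mitoxantrone as full dye displacement; higher means more dye released from RNA so lower well fluorescence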
# LANA-H2B inh: blockers of LANA interaction with H2A/H2B – biochemical, FP readout, HTS, primary screen; cell-free LANA-H2A/H2B peptide, fluorescence polarization; inhibition, % (test concentration not listed); 320,000 tested, 0.6% active; AID 2629, 2010; in the data active means inhibition mostly above about 10%, no sharp cut-off; inactive means mostly below about 6.7%
# ALR H2O2 inh: inhibitors of human ALR sulfhydryl oxidase, primary screen, biochemical, H2O2 detection, HRP-luminol luminescence, single point; FAD-linked sulfhydryl oxidase ALR (Homo sapiens), P55789; purified ALR, DTT oxidation; inhibition, % (concentration not given with the values); 290,000 tested, 3.8% active; AID 485317, 2010;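 active means mean replicate inhibition above about 79%, with every replicate also reaching it, limit read from the data; inconclusive means only one of the two criteria met; inactive means mean below limit and not every replicate reaching it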
# Rtt109 HAT inh: inhibitors of C. albicans Rtt109/Vps75 HAT, primary screen, biochemical, ThioGlo CoA-SH fluorescence, plate reader. 330,000 tested, 0.16% active. purified Rtt109/Vps75, 4 h. AID 540336, 2011. inhibition, % at 34.9 µM;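 active means inhibition of at least 50% in every replicate; inconclusive means best replicate reaches 50% inhibition but some replicates fall short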
# PRMT1 inh: PRMT1 methyltransferase inhibitors, primary screen, biochemical, fluorescence polarization. Protein arginine N-methyltransferase 1 (Homo sapiens), Q99873. recombinant PRMT1, activity-based probe fluorescence polarization. inhibition, % at 2.79 µM. 370,000 tested, 1.3% active. AID 652257, 2013;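 active means inhibition above about 21% made by adding two undisclosed values, limit read from the data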
# rCAG bind conf: small molecules binding CAG repeat RNA – biochemical, fluorescence, confirmation; shares compounds with rCAG RNA binder; 4,300 tested, 70% active; r(CAG) RNA repeat, TO-PRO-1 dye displacement fluorescence; AID 652065, 2013; inhibition, % at 3 µM;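 active means inhibition above a per-plate cutoff, the mean inhibition of sample wells plus 3 SD, cut at about 35% in these data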;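 further: loss of TO-PRO-1 fluorescence as compound displaces dye from 1x1 AA loop RNA; 0% = DMSO only wells and 100% = 100 µM mitoxantrone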
# dCAG dye counter: displacement of TO-PRO-1 from CAG DNA duplex, counter-screen for rCAG RNA repeat binder project, biochemical, fluorescence, TO-PRO-1 dye, d(CAG) DNA oligo; inhibition, % at 3 µM; d(CAG) DNA oligo TO-PRO-1 dye displacement; 4,300 tested, 94% active; shares compounds with rCAG RNA binder;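 active means inhibition above its plate's cutoff, the mean test-well inhibition plus 3 SD, cut at about 4.8% in these data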;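 further: 0% = DNA dye mix with DMSO and 100% = 100 µM mitoxantrone; hits displace the dye from DNA and so lower well fluorescence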
# DNA CAG DR: inhibitors of DNA CAG/GTC TO-PRO-1 complex, dose response, counter-screen for rCAG RNA repeat binder project, biochemical, fluorescence, TO-PRO-1 dye | 250 tested, 20% active | DNA CAG/GTC duplex TO-PRO-1 dye displacement fluorescence | IC50, µM | shares compounds with rCAG RNA binder; in the data active means IC50 below about 10 µM
# * hit, by the source's call; i = inactive; u = inconclusive; x = no result shown.
SMILES,ABHD5 PLIN5 PPI,rCAG RNA binder,LANA-H2B inh,ALR H2O2 inh,Rtt109 HAT inh,PRMT1 inh,rCAG bind conf,dCAG dye counter,others
COc1ccc(-c2nnc(SCC(=O)Nc3ccc(S(=O)(=O)Nc4nccs4)cc3)n2-c2ccc(OC)cc2)cc1,x,64*,x,x,x,2,58*,28*,
COc1ccc2nc(Nc3nc4cc5c(cc4s3)OCO5)sc2c1,9,44*,4,x,-8,4,32,20*,
Cc1ccc(C(=O)Nc2ccccc2C(=O)O)cc1S(=O)(=O)NC1CCCCC1,2,70*,-5,6,11,1,61*,22*,
O=C(CSc1nc2cc(C(=O)O)ccc2c(=O)n1-c1ccc(F)cc1)Nc1ccc(F)c(F)c1F,-2,39*,0,31,1,2,15,3,
CCN1C(=O)N[C@H]2C[C@H](C(=O)N3CCCC3)[C@H](C)[C@H](c3ccccc3)C[C@H]21,x,2,x,x,x,-3,x,x,
C=CCN1[C@@H](CC(C)C)COc2cccc(N3CCCC3)c2S1(=O)=O,x,1,x,x,x,-1,x,x,
CC(C)Oc1cc(F)ccc1-c1cc(C(=O)NCc2cccs2)[nH]n1,-9,1,x,x,x,0,x,x,
COc1ccc(OC)c(Nc2nc(-c3cccs3)cs2)c1,-28,18,3,0,-3,3,x,x,
CCOC(=O)C1=C(C)NC(=O)NC1C1CC=CCC1 (stereo not drawn),0,-3,-3,x,-2,1,x,x,
Cc1ccc2nc(NC(=O)CCNS(=O)(=O)c3cccs3)sc2c1,4,9,-2,x,1,-1,x,x,
COc1ccc(NC(=O)CSc2ccc3c(c2)OCCO3)cc1S(N)(=O)=O,5,3,-1,-5,-1,1,x,x,
O=C(Nc1ccccc1C(=O)O)c1cccc(NC(=O)c2ccccc2Br)c1,8,48*,1,x,-4,0,33,9.5*,
Cc1ccc([N+](=O)[O-])cc1N(CC(=O)Nc1ccc(S(=O)(=O)Nc2cccc(C(F)(F)F)c2)cc1)S(C)(=O)=O,21,58*,x,x,4,0,56*,18*,
CS(=O)(=O)c1ccc2nc(NC(=O)Nc3cccc(Cl)c3)sc2c1,3,71*,0,-7,-9,0,63*,47*,
O=[N+]([O-])c1ccc(N/N=C/c2cccc(O)c2O)c(S(=O)(=O)N2CCOCC2)c1,12,35*,0,-31,5,18,33,18*,
COC(=O)[C@]12C[C@H](CC(=O)N3CCC(c4ccccc4)CC3)C(=O)N(Cc3ccco3)C1=C[C@H](C(C)C)O[C@@H]2C1CC1,x,1,x,x,x,0,x,x,
CC(=O)c1ccc(OCc2nnn(CC(=O)NS(=O)(=O)c3ccc(C)cc3)c2-c2ccccc2)cc1,3,62*,x,x,x,1,68*,20*,
C=CCOc1ccc(C=NNc2ccc(S(=O)(=O)Nc3ccccc3C(=O)O)cc2[N+](=O)[O-])cc1OC,-3,37*,0,90*,12,0,95*,80*,
Cc1ccsc1/C=N/N=C/c1sccc1C,-4,-4,-3,1,5,2,x,x,
CN1C(=O)C[C@@](C#N)(C(=O)Nc2nc3ccc(F)cc3s2)[C@H]1c1ccccc1,x,3,x,x,x,-1,x,x,
CCn1c(/C=C/c2cc(Br)ccc2O)nc2ccccc2c1=O,0,13,5,74,-2,-6,x,x,
CCCc1cc2c(OC)ccc(O)c2c(=O)n1C,x,9,x,x,x,-2,x,x,
N=c1sccn1CC(=O)Nc1ccc(S(N)(=O)=O)cc1,-9,1,-1,x,-13,3,x,x,
CCOC(=O)Cc1cc(=O)n2[nH]c(-c3ccccc3)c(-c3ccccc3)c2n1,-2,40*,-1,26,-4,-5,43*,15*,
O=C(Cn1c(O)c(/C=C2\C=Nc3ccccc32)sc1=O)N1CCOCC1,-4,3,0,-1,-11,1,x,x,
SMILES,ABHD5 PLIN5 PPI,rCAG RNA binder,LANA-H2B inh,ALR H2O2 inh,Rtt109 HAT inh,PRMT1 inh,rCAG bind conf,dCAG dye counter,others
COc1ccc(/C=N\NC(=O)c2cc(O)c(O)c(O)c2)cc1CN1CCN(c2ccc(F)cc2)CC1,22*,41*,-4,39,3,7,45*,20*,
Cc1cc(/C=C2\C(=N)N3N=C(S(C)(=O)=O)SC3=NC2=O)c(C)n1Cc1ccccc1,2,66*,3,57,24,-3,89*,62*,
O=C(CSc1nnc(-c2cccnc2)n1-c1ccc(Cl)cc1)Nc1ccc(S(=O)(=O)Nc2nccs2)cc1,x,59*,x,x,x,1,63*,22*,
CCCc1cc(=O)[nH]c(SCC(=O)Nc2cc(S(=O)(=O)N3CCCCC3)ccc2Cl)n1,-13,41*,x,x,-5,-1,35*,11*,
COc1ccc(NC(=S)NNc2ccc(S(=O)(=O)Nc3ccccc3C(=O)O)cc2[N+](=O)[O-])cc1,-5,97*,3,99*,47,17,88*,61*,
CC1(C)CC(=O)C(C(c2ccc(F)cc2)C2C(=O)CC(C)(C)CC2=O)C(=O)C1,2,0,-3,18,-8,-5,x,x,
Cc1nn(-c2ccccc2)c(Cl)c1/C=N/NS(=O)(=O)c1ccc(Br)cc1,-8,48*,-1,4,1,0,42*,11*,

# Screening data deposited in PubChem by several laboratories.
